Screens deposited in PubChem BioAssay by The Scripps Research Institute Molecular Screening Center.
In the library only some 4.1% were active in any assay of this set; here they are far more common.
hgDAF-12 ag: H. glycines DAF-12 receptor agonists, primary screen, cell-based, luminescence, HEK293, GAL4 fusion, UAS-luciferase; AID 687014, 2013; HEK293 GAL4-hgDAF12 UAS-luciferase reporter, agonist luminescence; normalized to butyrate control; actives 1.8% (n = 370,000); Nuclear hormone receptor DAF-12 (Heterodera glycines), GAL4 fusion; activation, % at 6.8 µM;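 active = activation above a cutoff set at the mean of all screened compounds plus 3 SD, cut at about 10% in these data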
ssDAF12 agonist: S. stercoralis DAF-12 nuclear receptor activators, primary screen, cell-based, luminescence, HEK293, GRIP1 co-expression, lit1-tk-luc; Nuclear hormone receptor DAF-12 (Strongyloides stercoralis); HEK293 ssDAF-12/GRIP1 lit1-tk-luc reporter; % of 3 µM dafachronic acid response; activation, % at 6.8 µM; actives 1% (n = 370,000); AID 652126, 2013;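 active = activation above the mean over all tested compounds plus 3 SD, cut at about 0.9% in these data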
DAX1 inh-1: DAX1 (NR0B1) inhibitors, primary screen, cell-based, HEK293, Gal4-DAX1, luciferase luminescence. HEK293 Gal4-DAX1 luciferase reporter. inhibition, % at 6.75 µM. actives 0.99% (n = 340,000);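 active = inhibition above the mean over all tested compounds plus 3 SD, cut at about 4.2% in these data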;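 note: inhibition shows as a rise in luminescence from relieved DAX1 repression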
Target sequence (P51843 207-470 limits assumed): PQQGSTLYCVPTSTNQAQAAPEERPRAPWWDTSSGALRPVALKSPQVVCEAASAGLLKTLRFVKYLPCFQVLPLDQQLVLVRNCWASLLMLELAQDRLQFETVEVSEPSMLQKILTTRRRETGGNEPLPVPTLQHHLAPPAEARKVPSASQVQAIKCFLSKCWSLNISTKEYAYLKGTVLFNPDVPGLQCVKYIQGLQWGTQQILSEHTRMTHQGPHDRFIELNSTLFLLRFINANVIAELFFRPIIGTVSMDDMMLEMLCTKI
DAX1 inh-2: DAX1 (NR0B1) inhibitors on StAR promoter, primary screen, cell-based, luminescence, SF-1 (NR5A1), full-length DAX-1; HEK293T StAR-luciferase reporter, SF-1/DAX-1 repression relief; inhibition, % at 6.8 µM; actives 1.1% (n = 370,000); AID 652010, 2013;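 active = inhibition above the mean over all tested compounds plus 3 SD, cut at about 3.6% in these data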;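 note: higher inhibition means more luminescence from relief of DAX-1 repression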
hcDAF-12 act: H. contortus DAF-12 nuclear receptor activators, primary screen, cell-based, luminescence, HEK293, lit1-tk-luc reporter; HEK293 hcDAF-12 lit1-tk-luc reporter; 0% DMSO, 100% Δ7-dafachronic acid; activation, % at 6.8 µM; actives 1.4% (n = 370,000);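 active = activation above the mean of all tested compounds plus 3 SD, cut at about 5.5% in these data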
Hits are given with their value; 0 = inactive; - = no result shown.

SMILES	hgDAF-12 ag	ssDAF12 agonist	DAX1 inh-1	DAX1 inh-2	hcDAF-12 act
CO/N=C(\CCC(=O)O)c1cccs1	11	0	0	0	0
CCCCCCC1(C)NC(=S)N(c2ccccc2)N1 (centres undefined)	0	5.7	0	0	0
O=C1NC(c2ccccc2)=N/C1=C/c1ccco1	0	1.0	0	0	0
CCOC(=O)CCc1c(C)nc(SCc2ccc(C(=O)O)cc2)c(C#N)c1C	0	0	6.0	0	0
Cc1cc(C)nc(/N=C(\N)N2CCCCCC2)n1	0	0	0	0	0
COc1ccc(-c2nc3ccccc3o2)cc1OC	0	0	0	0	0
O=C(C1CCN(S(=O)(=O)c2cccc3cccnc23)CC1)N1CCN(c2ccccc2)CC1	12.1	0	0	0	0
Fc1ccccc1N1CCN(C2CCN(Cc3c[nH]c4ccccc34)CC2)CC1	0	1.3	0	0	0
O=C(O)COn1c(-c2ccccc2)nc2ccc(Cl)cc21	0	1.1	0	0	0
CCCC(=O)Oc1ccc(-c2nccc(C(OC)OC)n2)cc1	0	0	4.3	0	0
COC(=O)Cc1nnn2c1CC(OC)c1cc(Br)ccc1-2 (centres undefined)	0	0	-	0	0
C[C@@H]1CN(Cc2nc(-c3cccs3)no2)C[C@H](C)O1	0	0	9.4	0	0
CCOC(=O)C1=C(C(=O)OCC)C2N(Cc3ccc(C#N)cc3)c3ccccc3[C@@]23C[C@@H](C(=O)OC)N(S(=O)(=O)c2ccc(OC)cc2)C3=N1 (some centres undefined)	0	0	-	0	0
O=C(OCc1ccccc1)N1CCC2CC1c1c2cccc1N1CCOCC1 (centres undefined)	0	0	-	0	0
CC(=O)Nc1ccc(N=Cc2c(O)c(C(=O)Nc3ccccc3)cc3ccccc23)cc1	0	2.1	-	0	0
Cc1cc(C(=O)COC(=O)c2n[nH]c3ccccc23)c(C)n1C	17	1.2	0	4.5	8.1
COC(=O)[C@@H]1C[C@@H]2CC[C@@H](O)C[C@@H]2N1Cc1ccccc1OS(=O)(=O)c1ccc(C)cc1	0	0	0	0	0
O=C(/C=C/c1ccc([N+](=O)[O-])cc1)c1cccs1	0	0	0	0	0
C[C@@H]1CN([C@@H](C)CO)C(=O)c2cc(Br)cnc2O[C@H]1CN(C)C(=O)c1cccc(F)c1	0	0	0	0	0
CCC(=O)N1CCN=C1SCc1ccccc1Cl	0	0	0	0	0
COc1ccccc1C(=O)NC1CCCCN(Cc2cccc(C(F)(F)F)c2)C1=O (centres undefined)	19	0	-	0	0
COC(=O)c1ccc(N=NNc2ccccc2)cc1	11	0	0	4.1	0
COC(=O)[C@@]1(OC(C)=O)CC(OC(C)=O)[C@H](OC(C)=O)[C@H](OC(C)=O)C1Br (some centres undefined)	0	0	-	-	0
COc1ccc(C(=O)NCc2ccc(-c3nc4ccccc4s3)cc2)cc1OC	0	0	0	0	0
Cc1ccsc1/C=N/NC(=O)c1c[nH]c2ccccc12	11	0	0	0	0
SMILES	hgDAF-12 ag	ssDAF12 agonist	DAX1 inh-1	DAX1 inh-2	hcDAF-12 act
O=C(N/N=C/c1cc(Br)ccc1O)c1cccc(N2CCCC2=O)c1	0	0	0	0	0
Oc1ccccc1CNc1ccc(Br)cn1	12	0	0	0	0
CC1(c2ccncc2)Nc2ccccc2-c2nc3ccccc3n21 (centres undefined)	11.7	0	0	0	0
COc1ccc(Cn2cc(CN3[C@@H](CC(C)C)COc4ccc(Cl)cc4S3(=O)=O)nn2)cc1	0	0	-	0	0
CN(C(=O)CSc1nnc(-c2cccs2)n1N)c1ccccc1	0	0	0	0	0
CC(C)(CNC(=O)CCC1CCCC1)CNC(=O)CCC1CCCC1	0	0	0	0	0
COC(=O)c1cccc(NC(=O)CSc2nnc(COc3ccc(C#N)cc3)n2-c2ccccc2)c1	0	0	5.1	0	0
O=C(NC1CCCC1)C(c1cccnc1)N(C(=O)c1csnn1)c1ccccc1 (centres undefined)	0	0	0	0	0
CC1(C)CNC(=S)N1Cc1ccccc1	0	0	4.3	0	0
Cc1ccccc1NC(=O)C(C)N1C(=O)c2ccccc2C1=O (centres undefined)	0	0	0	0	0
COc1cccc(NC(=O)C2CCCN2C(=O)Nc2cccc3c2OCO3)c1 (centres undefined)	0	0	-	0	0
Cc1nc2c(-c3ccc(Cl)cc3)cnn2c2c1CCC2	0	2.1	0	0	0
Cc1ccc(S(=O)(=O)NC(=O)C2(C)CCN2C(=O)Cc2cccs2)nc1 (centres undefined)	0	0	-	0	0
O=C(O)C1=C[C@@H](c2coc3ccccc3c2=O)C[C@@H](OCCCCO)O1	0	0	0	0	0
COc1ccc(S(=O)(=O)NCc2ccco2)cc1C(=O)N1CCCCC1	0	0	5.0	0	0
Cn1c(-c2ccc(F)c(F)c2)cc2onc(-c3ccccc3)c2c1=O	12	0	0	0	0
COc1ccc(CNC(=O)[C@@H](NC(=O)C2CCN(C(=O)[C@@H](N)CC(C)C)CC2)C(C)C)cc1	0	0	0	0	0
Cc1cccc(-c2nnc(NC(=O)c3cccs3)s2)c1	0	0	4.3	0	0
COCCN(Cc1ccc(C)cc1)C(=O)[C@H]1O[C@@H](n2cnc3c(N)ncnc32)[C@H](O)[C@@H]1O	0	0	-	0	0
CCOc1cc(-c2noc(-c3cccnc3)n2)ccc1OC	0	0	4.6	0	0
CC(C)COc1ccc(-c2nnc(-c3ccco3)o2)cc1	0	0	0	3.7	0
O[C@@H]1CN(CC2CCCCC2)[C@@H](c2ccccc2)C[C@H]1n1cc(C2CC2)nn1	0	0	0	0	0
CC(C)c1ccc(NC(=O)C2CCCN(S(=O)(=O)c3cnc[nH]3)C2)cc1 (centres undefined)	0	0	5.5	0	0
Nc1[nH]c(C(=O)c2ccc(Br)cc2)c(-c2c(F)cccc2F)c1C(=O)NCCc1c[nH]c2ccccc12	0	0	-	0	0
O=c1[nH]c(CSc2ccccn2)nc2c1oc1ccccc12	12	0	0	4.4	0
SMILES	hgDAF-12 ag	ssDAF12 agonist	DAX1 inh-1	DAX1 inh-2	hcDAF-12 act
COc1ccc(C(=O)/C=C/Nc2ccc(S(=O)(=O)Nc3onc(C)c3C)cc2)cc1	11	1.2	0	3.9	0
Nc1c(Cl)cc(C2=NCCn3nc4cc([N+](=O)[O-])ccc4c32)cc1Cl	0	0	0	0	5.8
Cc1ccc(NC(=O)NCc2c(C)nn(C)c2C)cc1Cl	12.9	0	0	4.3	0
COc1ccc(C2NN=C(c3ccc(C)cc3)S2)cc1 (centres undefined)	0	0	0	0	0
O=C1CC(=O)N(c2cccc(F)c2)N1	0	0	6.0	0	0
CC(=O)Nc1nnc(-c2ccc3c(c2)CCCC3)o1	11	0	0	3.8	0
Cc1cc(NC(=O)CSC2=NS(=O)(=O)c3cc(F)ccc3N2)no1	0	0	0	0	0
